Screening results as filed in PubChem BioAssay.
Sampled rows, rich in hits. Any-hit rate of the full collection: about 21%.
Shiga toxin inh: inhibitors of Shiga toxin in Vero cells; Vero cells, Shiga toxin protein synthesis inhibition reporter; inhibition, % at 38.7 µM; 9.2% of 290,000 active; in the data active = inhibition mostly above about 28%, no sharp cut-off; inactive = mostly below about 43%
Pf growth 48h: inhibits P. falciparum growth in the first generation, 48 h; Potency, µM (doses to about 28.7 µM), usual class: inhibitors; AID 504832; 5.9% of 310,000 active; P. falciparum luciferase growth in erythrocytes, 48 h; active = well fitted inhibition curve with a large enough effect; inconclusive = small, poorly fitted or top-dose-only effect, or another doubt; inactive = no such curve, though single readings can be large or run the other way
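First compound was added to culture medium, then infected red cells at 0.1% parasitemia and 2% hematocrit (final). After incubation at 37 C under 5% CO2, luciferase detection reagent was dispensed and light output recorded.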
SARS PLpro yeast: inhibitors of SARS-CoV papain-like protease in yeast; Potency, µM (titrated, usually from 32.9 µM), usual class: activators; S. cerevisiae expressing SARS-CoV PLpro, growth rescue; 0.19% of 330,000 active; also: nearly all actives have a fitted effect of over 55% in size
Cycloheximide cs: affects cycloheximide protein synthesis inhibition readout, counter-screen. cell reporter, cycloheximide protein synthesis inhibition counterscreen. AID 2314. max response, %. 12% of 300,000 active; in the data active = max response mostly above about 13%, no sharp cut-off; inactive = mostly below about 14%; also: read at 38.3 µM for the half of the compounds with a filed dose
NS1 inh: blocks influenza NS1 protein function. Potency, µM (series often up to 46.1 µM). 0.4% of 270,000 active. AID 2326; also: actives are rising curves; nearly all actives have a fitted effect of over 50% in size
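Recovery from NS1-induced slow growth read by OD600 in budding yeast switched to galactose assay medium (pH 6.0, -URA) at 1:100 dilution. Compound 23 nl per well; the matching strain lacking NS1 serves as control.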
Pf growth 96h: inhibits malaria parasite growth, 96 h; Potency, µM (top dose mostly 28.7 µM), actives largely listed as inhibitors; 6.9% of 320,000 active; P. falciparum luciferase reporter growth, 96 h; active = well fitted inhibition curve with a large enough effect; inconclusive = small, poorly fitted or top-dose-only effect, or another doubt; inactive = no such curve, though single readings can be large or run the other way
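Two-generation exposure (96 h) targets delayed-death phenotype. Reporter parasites carrying integrated firefly luciferase, in red cells at 2% hematocrit and 0.05% parasitemia final, kept at 37 C, 5% CO2; luminescence loss indicates inhibition.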
Each line names hits and unclear results; the compound was inactive in the other large screens. Unless noted, calls follow the shape of the full dose curve.

CC(C)CSc1ncnc2c1oc1nc3c(cc12)COC(C)(C)C3	none (no result: Pf growth 96h)
CC(=O)N1c2c(cc(Br)cc2S(=O)(=O)NCc2cccnc2)CC1C (centres undefined)	none
COc1ccc(-c2csc(Nc3ccccc3)[n+]2Cc2ccccc2)cc1	Shiga toxin inh 55, Cycloheximide cs 38, Pf growth 96h 13µM (no result: NS1 inh)
CC(C)OC(=O)C1CC(C)(O)C(=O)C(C(=O)OC(C)C)C1c1ccc([N+](=O)[O-])cc1 (centres undefined)	Pf growth 48h inconclusive, Pf growth 96h inconclusive (no result: NS1 inh)
CCOC(=O)N1CCN(C(=O)c2ccc3nc4ccsc4c(=O)n3c2)CC1	Pf growth 96h 8.28µM
CCCCN(C)CCNC(=O)CCn1nc(-c2ccc(C)cc2)ccc1=O	none
C/C(=N\Nc1ccc(C(F)(F)F)cn1)c1ccncc1	Shiga toxin inh 100.8, Cycloheximide cs 23.8 (no result: NS1 inh)
COc1ccccc1/C=C1\SC(N2CCC(C)CC2)=NC1=O	Shiga toxin inh 57, Cycloheximide cs 26
Cc1ccccc1C(=O)N1CCN(c2ccc(NC(=S)NC(=O)c3cccs3)cc2)CC1	Pf growth 48h 9.28µM, NS1 inh inconclusive
COc1ccc(NC(=O)c2noc3c2CCC3)cc1	Shiga toxin inh 65, Cycloheximide cs 35 (no result: Pf growth 96h)
COc1ccc(NC(=O)CC2C(=O)N(Cc3cccs3)C(=S)N2C(C)C)cc1 (centres undefined)	Pf growth 48h 2.6µM (no result: NS1 inh)
COc1ccc(/C=N/Nc2snc(SC)c2C#N)cc1OC	Shiga toxin inh 97.5, Pf growth 48h 4.15µM, Cycloheximide cs 34.8
CCNc1nc(NCC)nc(OCCOC(=O)c2ccccc2)n1	Pf growth 96h inconclusive
COc1ccc(CC(=O)OCC(=O)NC2CCCCCC2)cc1OC	none (no result: Shiga toxin inh, Cycloheximide cs, NS1 inh)
COc1cc(NC(=O)CSc2nc3[nH]ncc3c(=O)n2-c2ccccc2C)cc(OC)c1OC	Pf growth 48h 10µM
CN(Cc1ccccc1)C(=O)COC(=O)C12CC3CC(CC(Br)(C3)C1)C2	none (no result: Shiga toxin inh, Pf growth 48h, Cycloheximide cs, NS1 inh, Pf growth 96h)
O=C(Cc1ccc(Cl)cc1)NNC(=S)NC(=O)c1cccs1	Shiga toxin inh 34
Cc1ccc(S(=O)(=O)NCc2c(Cl)cccc2Oc2ccccc2)cc1	none
CCN1CCN(c2ncnc3sc4c(c23)CCC(C)C4)CC1 (centres undefined)	Pf growth 48h inconclusive
O=C(N/C(=C/c1ccccc1)C(=O)N1CCCCC1)c1ccccc1	Shiga toxin inh 51.0, Cycloheximide cs 96.4
Cc1ccc(NC(=O)CSc2nnc(-c3cccnc3)n2CCN2CCCCC2)cc1	none
O=C1NC(=O)[C@@H]2C3c4ccccc4C=CN3[C@H](C(=O)c3cccs3)[C@H]12 (some centres undefined)	Cycloheximide cs 31.2, Pf growth 96h inconclusive
COc1ccc(C(C)(C)C)cc1NC(=O)CCCN1C(=O)CN(C)C1=O	none (no result: Shiga toxin inh, Cycloheximide cs, NS1 inh)
CCOc1cc(/C=N/N2CCOCC2)ccc1OCc1ccc(C(=O)OC)o1	none (no result: NS1 inh)
Cc1cc(NC(=O)c2ccoc2C)no1	Cycloheximide cs 11
CC(=O)c1cnc2cc(-c3ccccc3)nn2c1C	Shiga toxin inh 57.3, Cycloheximide cs 43.3, NS1 inh inconclusive, Pf growth 96h inconclusive
CCC(Sc1nnnn1C)C(=O)Nc1ccc(C(C)=O)cc1 (centres undefined)	Shiga toxin inh 115, Cycloheximide cs 23 (no result: Pf growth 96h)
CCc1nc(NCc2ccccn2)c2oc3ccccc3c2n1	Pf growth 96h inconclusive
COc1ccc(/C=N/NC(=S)Nc2cccc(C(=O)O)c2)cc1OC	Cycloheximide cs 16, Pf growth 96h inconclusive
COc1ccc(NC(=O)c2cc(-c3ccco3)on2)cc1	Shiga toxin inh 89.2, Cycloheximide cs 60.7, Pf growth 96h inconclusive (no result: NS1 inh)
Cc1ccc(C2C3=C(CC(C)(C)CC3=O)Nc3[nH]c(=S)[nH]c(=O)c32)cc1 (centres undefined)	NS1 inh 8.91µM, Pf growth 96h inconclusive
O=C(Nc1cccc(F)c1)c1ccc(Br)o1	Shiga toxin inh 77, Cycloheximide cs 60
COc1ccccc1C1c2[nH]c3ccccc3c2CCN1Cc1cnc(C)s1 (centres undefined)	Pf growth 48h inconclusive, Pf growth 96h inconclusive
NC(=S)N/N=C\c1c[nH]c2ccccc12	none (no result: Shiga toxin inh, Pf growth 48h, SARS PLpro yeast, Cycloheximide cs, Pf growth 96h)
O=C(Cc1cccs1)N1CCCC(c2nc3c(nnn3Cc3ccccc3Cl)c(=O)[nH]2)C1 (centres undefined)	Pf growth 48h 5.2µM
COc1cc(CCN2C(=O)N[C@@H](c3cccc(C(F)(F)F)c3)C(C(C)=O)=C2C)cc(OC)c1OC	Pf growth 48h 13µM, Pf growth 96h 10µM
